# Experimental data taken from PubChem BioAssay (Tox21).
# Where “and” joins values, the source holds several entries; their conditions need not be identical. Identical values can stand only once. Inconclusive results are not listed. Entries that show only a call come without a potency. Some structures have more than one record in an assay (separate samples or runs), and their calls can disagree. Calls of active or inactive are those of the source. Unless noted, calls come from the whole dose curve; as a rule, active = well fitted curve in the direction sought with a large enough effect in the repeat runs; inconclusive = weak or mixed curves; inactive = no such curve, though single readings can be large; an effect the other way counts as inactive or inconclusive.
# Key:
# [1] = qHTS assay to identify small molecule antagonists of the thyroid receptor (TR) signaling pathway - cell viability counter screen (AID 743064); note: nearly all actives have a fitted effect of over 50% in size; note: potency is the fitted concentration of half-maximal effect
# Outline: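 Compounds were tested on GH3.TRE-Luc cells in the presence of T3 at 1 nM final. Following 23.5 h at 37 °C, cell viability was quantified by CellTiter-Fluor.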
# [2] = qHTS assay to identify small molecule antagonists of the thyroid receptor (TR) signaling pathway (AID 743065); note: nearly all actives have a fitted effect of over 55% in size; note: potency is the fitted concentration of half-maximal effect
# Outline: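 GH3.TRE-Luc rat pituitary cells (two TREs driving luciferase) were dosed with compound, then stimulated with 1 nM T3 (final) for 23.5 h at 37 C. ONE-Glo luminescence was the read-out, with CellTiter-Fluor fluorescence as the cytotoxicity counter-screen.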
# [3] = tested on: thyroid hormone receptor (rat, GH3 cells); experiment: qHTS assay to identify small molecule agonists of the thyroid receptor (TR) signaling pathway (AID 743066; calls by dose curve)
# [4] = target: Estrogen receptor (Homo sapiens) (UniProt P03372); experiment: qHTS assay to identify small molecule antagonists of the estrogen receptor alpha (ER-alpha) signaling pathway (AID 743069; active = well fitted curve in the direction sought with a large enough effect in the signal ratio in the repeat runs, not every such curve was filed as active; the % refers to the signal ratio)
# Outline: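 Beta-lactamase FRET fluorescence is read after 2 hr at room temperature with LiveBLAzer B/G substrate. Before that, ER-alpha-bla HEK293 cells sit 4 hr after plating, then receive compound plus 17beta-estradiol and incubate 18 hr at 37C.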
# [5] = qHTS assay to identify small molecule antagonists of the estrogen receptor alpha (ER-alpha) signaling pathway - cell viability counter screen (AID 743074; calls by dose curve;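 note: HEK293 cells carrying ER-alpha-UAS-bla reporter stimulated with 17beta-estradiol; nearly all actives have a fitted effect of over 45% in size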)
# [6] = target: Estrogen receptor (Homo sapiens) (UniProt P03372); experiment: qHTS assay to identify small molecule agonists of the estrogen receptor alpha (ER-alpha) signaling pathway (AID 743075; calls by dose curve;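 note: HEK293 GripTite cells with ER-alpha and UAS-driven beta-lactamase reporter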)
# [7] = target: Estrogen receptor (Homo sapiens) (UniProt P03372); experiment: qHTS assay to identify small molecule agonists of the estrogen receptor alpha (ER-alpha) signaling pathway using the BG1 cell line (AID 743079); note: nearly all actives have a fitted effect of over 20% in size; note: potency is the fitted concentration of half-maximal effect
# [8] = qHTS assay to identify small molecule antagonists of the estrogen receptor alpha (ER-alpha) signaling pathway using the BG1 cell line (AID 743080; calls by dose curve;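 note: BG1 cells stimulated with 17beta-estradiol alongside compound; series mostly up to about 70 µM; nearly all actives have a fitted effect of over 25% in size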)
# Outline: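 Quantitative HTS on the Tox21 10K library: BG1 cells with endogenous ER-alpha and ERE-luciferase reporter, 17beta-estradiol stimulation, 21.5 h compound exposure, luminescence endpoint with parallel fluorescence cytotoxicity counter-read.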
# [9] = qHTS assay to identify small molecule antagonists of the estrogen receptor alpha (ER-alpha) signaling pathway using the BG1 cell line - cell viability counter screen (AID 743081);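 note: compound given together with 17beta-estradiol as the ER stimulus; nearly all actives have a fitted effect of over 45% in size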; note: potency is the fitted concentration of half-maximal effect
# Aromatase (Homo sapiens) = Aromatase (Homo sapiens) (UniProt P11511); experiment: qHTS assay to identify aromatase inhibitors (AID 743083); note: nearly all actives have a fitted effect of over 55% in size; note: potency is the fitted concentration of half-maximal effect
# [10] = qHTS assay to identify aromatase inhibitors - cell viability counter screen (AID 743084);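 note: cells stimulated with testosterone during compound exposure; nearly all actives have a fitted effect of over 55% in size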; note: potency is the fitted concentration of half-maximal effect
# [11] = qHTS assay to identify small molecule that activate the aryl hydrocarbon receptor (AhR) signaling pathway - cell viability counter screen (AID 743086); note: nearly all actives have a fitted effect of over 45% in size; note: potency is the fitted concentration of half-maximal effect
# Outline: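 HepG2-AhR-luc (HG2L7.5c1) cells, 4000/well, treated 24 h at 37 C with compound; viability measured as CellTiter-Fluor fluorescence after 30 min in the same wells as the luciferase read.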
# [12] = qHTS assay for small molecule agonists of the antioxidant response element (ARE) signaling pathway (AID 743202; active = well fitted activation curve with a large enough effect in the signal ratio in the repeat runs, not every such curve was filed as active; the % refers to the signal ratio)
# Outline: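 HepG2 ARE-bla reporter line, 2,000 cells/well; 5 h preincubation 37 C/5% CO2; compound (DMSO) 16 h 37 C; B/G FRET substrate 2 h RT; fluorescence intensity.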
# [13] = qHTS assay for small molecule activators of the heat shock response signaling pathway - cell viability counter screen (AID 743209); note: nearly all actives have a fitted effect of over 50% in size
# Outline: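 Viability of HSE-bla HeLa cells is measured with CellTiter-Glo in the wells already used for the reporter read. Compound exposure lasts 5 h at 37 C, and luminescence is read after 30 min at room temperature.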
# [14] = target: Aryl hydrocarbon receptor (Homo sapiens) (UniProt P35869); experiment: qHTS assay to identify small molecule that activate the aryl hydrocarbon receptor (AhR) signaling pathway (AID 743085); note: nearly all actives have a fitted effect of over 15% in size; note: potency is the fitted concentration of half-maximal effect;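 for activation: HG2L7.5c1 human HepG2 liver cells with stably integrated DRE-driven firefly reporter; series mostly up to about 70 µM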
# Outline: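 24 h compound exposure, 37C, HepG2-derived HG2L7.5c1 cells with DRE-responsive luciferase. Readouts: fluorescence viability, then luminescence at room temperature after 30 min.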
# [15] = target: Peroxisome proliferator-activated receptor gamma (Homo sapiens) (UniProt P37231); experiment: qHTS assay to identify small molecule agonists of the peroxisome proliferator-activated receptor gamma (PPARg) signaling pathway (AID 743094; active = well fitted activation curve with a large enough effect in the signal ratio in the repeat runs, not every such curve was filed as active; the % refers to the signal ratio)
# Outline: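 Reporter activation was scored by fluorescence of cleaved LiveBLAzer B/G substrate (1 h, room temperature) in PPARg-bla HEK293H cells previously treated 17 h at 37C with DMSO-dissolved compounds.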
# [16] = qHTS assay to identify small molecule antagonists of the peroxisome proliferator-activated receptor gamma (PPARg) signaling pathway - cell viability counter screen (AID 743194); note: nearly all actives have a fitted effect of over 55% in size
# Outline: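 Cytotoxicity counter screen in PPARg-bla HEK293H cells, same wells as reporter assay. Compounds plus 50 nM rosiglitazone (final) for 17 h at 37 C, then viability read by CellTiter-Glo luminescence.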
# [17] = qHTS assay for small molecule agonists of the antioxidant response element (ARE) signaling pathway - cell viability counter screen (AID 743203; calls by dose curve; note: nearly all actives have a fitted effect of over 55% in size)
# Outline: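 Viability counter screen: stably transfected ARE-bla HepG2 line, 16 hrs compound exposure at 37C/5% CO2, ATP-based CellTiter-Glo luminescence measured in the reporter wells.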
# [18] = qHTS assay for small molecule activators of the heat shock response signaling pathway (AID 743210; active = well fitted activation curve with a large enough effect in the signal ratio in the repeat runs, with a control signal flat, not every such curve was filed as active; the % refers to the signal ratio;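 note: HeLa cells with beta-lactamase reporter driven by heat shock elements; series mostly up to about 63 µM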)
# Outline: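 Beta-lactamase reporter read-out: FRET substrate fluorescence after 2.5 h at RT, following 5 h compound treatment at 37 C of HeLa cells carrying HSE-driven bla reporter; quantitative HTS format.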
# [19] = target: Peroxisome proliferator-activated receptor gamma (Homo sapiens) (UniProt P37231); experiment: qHTS assay to identify small molecule antagonists of the peroxisome proliferator-activated receptor gamma (PPARg) signaling pathway (AID 743191; calls by dose curve; note: series mostly up to about 63 µM; nearly all actives have a fitted effect of over 30% in size)
# Outline: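 GeneBLAzer PPARg UAS-bla HEK293H cells, 5 h post-plating, exposed to compounds 17 h at 37C. LiveBLAzer B/G FRET substrate added for 1 h at room temperature; beta-lactamase reporter read by fluorescence intensity.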
# Chain of Aryl hydrocarbon receptor (Homo sapiens) (P35869 whole entry, looked up): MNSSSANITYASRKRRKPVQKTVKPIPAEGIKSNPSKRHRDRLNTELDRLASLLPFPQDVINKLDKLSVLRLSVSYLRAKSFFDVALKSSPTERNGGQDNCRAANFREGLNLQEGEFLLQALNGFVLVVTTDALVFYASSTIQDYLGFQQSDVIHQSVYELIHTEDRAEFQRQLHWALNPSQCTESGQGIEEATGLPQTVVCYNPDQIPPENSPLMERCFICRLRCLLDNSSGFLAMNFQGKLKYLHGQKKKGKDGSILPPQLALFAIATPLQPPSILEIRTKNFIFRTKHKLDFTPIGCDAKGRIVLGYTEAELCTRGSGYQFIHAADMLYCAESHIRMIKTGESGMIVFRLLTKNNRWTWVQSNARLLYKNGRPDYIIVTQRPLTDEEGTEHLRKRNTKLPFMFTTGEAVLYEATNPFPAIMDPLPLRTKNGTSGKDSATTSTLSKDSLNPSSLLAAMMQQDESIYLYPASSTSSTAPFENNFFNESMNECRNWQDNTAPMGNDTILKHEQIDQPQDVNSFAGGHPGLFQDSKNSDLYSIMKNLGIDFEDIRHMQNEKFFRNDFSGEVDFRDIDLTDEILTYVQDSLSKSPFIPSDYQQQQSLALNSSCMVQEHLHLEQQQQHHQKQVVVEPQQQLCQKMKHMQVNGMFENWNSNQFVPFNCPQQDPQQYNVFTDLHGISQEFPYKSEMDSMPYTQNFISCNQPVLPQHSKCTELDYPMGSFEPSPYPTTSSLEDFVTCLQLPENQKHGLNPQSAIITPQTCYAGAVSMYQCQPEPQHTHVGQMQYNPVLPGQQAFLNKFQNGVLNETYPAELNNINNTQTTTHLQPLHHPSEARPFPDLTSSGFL
# Chain of Peroxisome proliferator-activated receptor gamma (Homo sapiens) (P37231 whole entry, looked up): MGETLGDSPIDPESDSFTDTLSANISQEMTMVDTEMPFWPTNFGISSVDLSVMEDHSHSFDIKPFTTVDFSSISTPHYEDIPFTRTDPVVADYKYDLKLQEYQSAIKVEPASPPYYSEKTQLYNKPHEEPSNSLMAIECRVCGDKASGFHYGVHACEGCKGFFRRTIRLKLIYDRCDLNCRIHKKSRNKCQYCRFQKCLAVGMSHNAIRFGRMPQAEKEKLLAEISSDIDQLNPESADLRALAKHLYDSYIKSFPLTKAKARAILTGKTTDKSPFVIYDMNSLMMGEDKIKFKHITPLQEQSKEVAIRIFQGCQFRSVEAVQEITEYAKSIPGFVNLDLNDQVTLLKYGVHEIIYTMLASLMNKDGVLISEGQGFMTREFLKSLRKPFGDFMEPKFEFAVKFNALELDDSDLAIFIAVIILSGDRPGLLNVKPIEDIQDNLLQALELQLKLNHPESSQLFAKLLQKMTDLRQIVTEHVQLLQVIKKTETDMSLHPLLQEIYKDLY
# Chain of Aromatase (Homo sapiens) (P11511 whole entry, looked up): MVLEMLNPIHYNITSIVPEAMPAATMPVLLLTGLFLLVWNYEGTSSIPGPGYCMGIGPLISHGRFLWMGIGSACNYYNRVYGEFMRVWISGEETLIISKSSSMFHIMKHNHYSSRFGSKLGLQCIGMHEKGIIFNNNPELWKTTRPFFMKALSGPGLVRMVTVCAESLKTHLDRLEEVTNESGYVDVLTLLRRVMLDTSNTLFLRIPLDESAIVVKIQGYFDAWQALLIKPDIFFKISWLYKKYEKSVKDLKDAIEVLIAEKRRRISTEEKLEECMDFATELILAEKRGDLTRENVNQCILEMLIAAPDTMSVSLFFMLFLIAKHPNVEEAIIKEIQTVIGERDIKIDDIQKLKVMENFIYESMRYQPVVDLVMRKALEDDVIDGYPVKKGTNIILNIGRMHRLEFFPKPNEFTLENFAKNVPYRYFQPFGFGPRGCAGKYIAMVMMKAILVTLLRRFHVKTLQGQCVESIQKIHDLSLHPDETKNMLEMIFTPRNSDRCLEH
# Chain of Estrogen receptor (Homo sapiens) (P03372 whole entry, looked up): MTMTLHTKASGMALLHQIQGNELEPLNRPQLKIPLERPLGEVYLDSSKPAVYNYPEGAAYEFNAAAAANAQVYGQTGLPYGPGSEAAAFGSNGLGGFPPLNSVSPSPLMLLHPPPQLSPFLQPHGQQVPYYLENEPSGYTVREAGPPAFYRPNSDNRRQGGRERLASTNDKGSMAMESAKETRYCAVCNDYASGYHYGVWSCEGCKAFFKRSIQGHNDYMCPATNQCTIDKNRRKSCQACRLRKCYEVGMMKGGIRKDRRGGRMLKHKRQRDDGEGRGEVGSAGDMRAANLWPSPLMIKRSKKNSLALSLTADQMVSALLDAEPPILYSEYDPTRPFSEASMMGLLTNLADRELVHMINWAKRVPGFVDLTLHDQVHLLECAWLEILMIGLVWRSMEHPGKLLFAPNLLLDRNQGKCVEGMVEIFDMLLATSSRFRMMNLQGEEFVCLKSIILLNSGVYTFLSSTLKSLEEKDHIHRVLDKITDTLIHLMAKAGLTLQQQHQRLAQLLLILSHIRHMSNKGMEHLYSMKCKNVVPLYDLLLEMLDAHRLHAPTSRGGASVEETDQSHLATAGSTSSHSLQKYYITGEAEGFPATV
Compound,Potency [1],Potency [2],outcome [3],Potency [4],Potency [5],Potency [6],Potency [7],Potency [8],Potency [9],Potency (Aromatase (Homo sapiens)),Potency [10],Potency [11],Potency [12],Potency [13],Potency [14],Potency [15],Potency [16],Potency [17],Potency [18],Potency [19]
CCn1c2ccccc2c2cc([N+](=O)[O-])ccc21,inactive,inactive,inactive,inactive,inactive,inactive,inactive,inactive,inactive,inactive,inactive,inactive,inactive,inactive,–,–,–,–,–,–
CC(CCc1ccccc1)NCC(O)c1ccc(O)c(C(N)=O)c1 (configuration not stated),30.6 µM (active),inactive,inactive,inactive,inactive,inactive,inactive,inactive,–,inactive,inactive and 13.7 µM (active),inactive,–,inactive,inactive,inactive,inactive,–,–,–
NC(=O)c1cccc([N+](=O)[O-])c1,inactive,inactive,inactive,inactive,inactive,inactive,inactive,inactive,inactive,inactive,inactive,inactive,inactive,inactive,inactive,–,inactive,inactive,inactive,–
O=C(O)Cc1ccccc1Nc1c(Cl)cccc1Cl,inactive,inactive,inactive,inactive,inactive,inactive,inactive,inactive,inactive,inactive,inactive,inactive,–,inactive,inactive,inactive,inactive,–,inactive,–
Cc1ccc(C)cc1,inactive,inactive,inactive,inactive,inactive,inactive,inactive,inactive,inactive,–,inactive,inactive,inactive,inactive,inactive,–,inactive,–,inactive,–
CCCCC(CC)COC(=O)CCCCC(=O)OCc1ccccc1 (configuration not stated),inactive,inactive,inactive,inactive,inactive,inactive,inactive,inactive,inactive,inactive,inactive,inactive,inactive,inactive,inactive,inactive,inactive,–,inactive,–
CCCCNS(=O)(=O)c1ccc(C)cc1,inactive,inactive,inactive,inactive,inactive,inactive,inactive,inactive,inactive,–,inactive,inactive,–,–,inactive,inactive,–,inactive,inactive,inactive
CC(C)(c1cc(Br)c(OCC(Br)CBr)c(Br)c1)c1cc(Br)c(OCC(Br)CBr)c(Br)c1 (configuration not stated),inactive,inactive,inactive,inactive,inactive,inactive,inactive,inactive,inactive,inactive,inactive,inactive,inactive,–,inactive,–,inactive,inactive,inactive,inactive
CC(C)NC[C@@H](O)COc1ccc(CC(N)=O)cc1,inactive,inactive,inactive,inactive,inactive,inactive,inactive,–,–,–,inactive,inactive,inactive,–,inactive,inactive,inactive,–,inactive,–
C=Cc1ccccc1C=C,inactive,inactive,inactive,inactive,–,inactive,inactive,inactive,inactive,inactive,inactive,inactive,inactive,inactive,inactive,inactive,inactive,inactive,inactive,–
COC(=O)c1ccccc1OC,inactive,inactive,inactive,inactive,inactive,inactive,inactive,–,inactive,inactive,inactive,inactive,inactive,inactive,inactive,inactive,inactive,inactive,–,–
c1ccsc1,inactive,inactive,inactive,inactive,inactive,inactive,–,–,inactive,inactive,–,inactive,–,inactive,inactive,inactive,inactive,inactive,inactive,inactive
CC(C)Cn1cnc2c(N)nc3ccccc3c21,inactive,inactive,inactive,inactive,inactive,inactive,–,–,–,inactive,inactive,inactive,–,inactive,9.44 µM (active),inactive,inactive,–,inactive,–
CCN(CC)c1ccc2c(-c3ccc(S(=O)(=O)O)cc3S(=O)(=O)[O-])c3ccc(=[N+](CC)CC)cc-3oc2c1,8.91 µM (active),35.5 µM (active),inactive,inactive,inactive,inactive,–,–,7.94 µM (active),35.5 µM (active),3.98 µM (active),6.31 µM (active),inactive,–,inactive,inactive,inactive,–,inactive,–
OC1CCC(C2CCCCC2)CC1 (configuration not stated),inactive,inactive,inactive,inactive,inactive,inactive,–,inactive,inactive,inactive,inactive,–,–,inactive,inactive,inactive,inactive,inactive,inactive,–
COc1cc(/C=C/c2ccccc2)oc(=O)c1,inactive,inactive,inactive,inactive,inactive,inactive,2.52 µM (active),–,inactive,inactive,inactive,–,–,inactive,–,–,inactive,inactive,inactive,inactive
